Our source for the CPE inhibition values is PubChem BioAssay AID2391 (Southern Research Specialized Biocontainment Screening …, 2010).

Each structure is given as a SMILES string. About 410 (0.13%) of roughly 310,000 compounds were called active. Roughly 2% stayed inconclusive and do not appear here. Only a sample is shown. Measured potencies and affinities stand elsewhere. Values without a mark were called inactive. How the calls were made is not given here.

A short description of the experiment: RSV antiviral activity via CPE protection, HEp-2 cells, primary 10 µM value included (AID 2391). As to conditions: RSV-induced CPE inhibition, at 10 µM, hits give high values.
Turning to `COc1cc2c(-c3ccccc3O)nc3c(c(C)nn3-c3ccccc3)c2cc1OC`, the CPE inhibition was 1.81%.
The result for `COc1cc(-c2nc3c(c(C)nn3-c3ccccc3)c3cc(OC)c(OC)cc23)ccc1O` reads 57.5%; that for `Cc1ccc(Nc2nc(CSc3nnc(-c4ccncc4)n3C)cs2)cc1`, 1.07%; that for `Cc1cc(C)n2nc(SCc3c(F)cccc3Cl)nc2n1`, 0.85%.
The figure for `CN(CCO)S(=O)(=O)c1ccc2c(c1)C(=NO)c1cc(S(=O)(=O)N(C)CCO)ccc1-2` is -0.46%.
Regarding `CN(C)S(=O)(=O)c1ccc2c(c1)C(=NO)c1cc(S(=O)(=O)N(C)C)ccc1-2`, the CPE inhibition was 2.67%.
The figure for `CCS(=O)(=O)N1CCN(c2ccccn2)CC1` is -0.21%; for `Cn1nnnc1SCC(=O)N(C1CCCCC1)C1CCS(=O)(=O)C1` (configuration not stated) it is -0.03%.
`CCC(=O)NCCc1nc2cc(NC(=O)Nc3ccccc3)ccc2n1C`: the CPE inhibition is 1.28%.
The figure for `CC(NC(=O)c1ccc(F)cc1Cl)C1CC2CCC1C2` (configuration not stated) is 1.15%; for `COCc1cc(C)nc(SCC(=O)Nc2ccc(N3CCOCC3)cc2)c1C#N` it is 1.56%.
Turning to `COCc1cc(C)nc(SCC(=O)Nc2cc(C(F)(F)F)ccc2N2CCOCC2)c1C#N`, the CPE inhibition was 1.23%.
As for `CC(=O)CC(C)(C)n1nnc(-c2ccccc2)n1`, the CPE inhibition was 1.03%.
`COc1ccc(CNC(=O)N2CCN(c3ccc(F)cc3)CC2)cc1`: the CPE inhibition is 0.79%.
The figure for `Nn1c(SCc2cccc3ccccc23)nnc1-c1ccco1` is 0.35%; for `Cn1c(SCc2ccccc2)nnc1-c1ccco1` it is 3.37%; for `Cc1ccc(SCCOCCN2CCOCC2)cc1` it is -1.12%.
The figure for `Cc1sc2nc(C(C)C)nc(SCC(=O)N3c4ccccc4CC3C)c2c1C` (configuration not stated) is 16.1%; for `Cc1sc2nc(C3CC3)nc(SCC(=O)N3CCc4ccccc4C3)c2c1C` it is 1.85%; for `CCc1nc(SCC(=O)N2CC(=O)Nc3ccccc32)c2c(C)c(C)sc2n1` it is 0.22%.
The result for `Cc1sc2nc(C3CC3)nc(SCC(=O)N3CCCc4ccccc43)c2c1C` reads 20.9%; that for `COc1ccccc1N=Nc1nc(-c2ccccc2)c(-c2ccccc2)[nH]1`, 12.4%; that for `CC(C)CNC(=O)COC(=O)CNC(=O)c1cc(Cl)cc([N+](=O)[O-])c1`, 1.69%.
For the molecule `COC(=O)C1=C(C)N(c2ccccc2)/C(=C/c2ccco2)C1=O`, the CPE inhibition was 0.77%.
Consider `CCc1ccc(NCCC(=O)c2ccc(Br)cc2)cc1`, for which the CPE inhibition is 0.86%.
`CCS(=O)(=O)N1CCCC(C(=O)Oc2ccc(Br)cc2)C1` (configuration not stated): the CPE inhibition is -0.04%.
The figure for `O=C(O)c1cccc(NC(=O)c2cn(-c3ccccc3)nc2-c2ccc([N+](=O)[O-])cc2)c1` is 19%; for `COc1cc(OC)cc(-c2oc(=O)c3cc(OC)c(OC)cc3c2/C=C/c2ccc(F)cc2)c1` it is 3.91%.
The figure for `COc1ccc(-c2oc(=O)c3cc(OC)c(OC)cc3c2/C=C/c2ccc(F)cc2)cc1` is 5.33%.
Take `Cc1cc(N(C(=O)c2ccco2)C(C(=O)NC2CCCCC2)c2ccccc2)ccc1-n1cnnn1` (configuration not stated): the CPE inhibition is 0.41%.
On to `CCN(CC)c1ccc(NC(=O)C(C)C)cc1`, for which the CPE inhibition was 0.56%.
With `COc1cccc(N2CCN(S(=O)(=O)c3c(C)[nH]c(C)c3C(=O)N3CCCCC3)CC2)c1`, the CPE inhibition was 1.56%.
The figure for `Cc1[nH]c(C)c(S(=O)(=O)N2CCN(c3ccccc3)CC2)c1C(=O)N1CCCCC1` is 0.61%; for `Cc1[nH]c(C)c(S(=O)(=O)N2CCN(c3cccc(Cl)c3)CC2)c1C(=O)N1CCCC1` it is 0.18%.
The figure for `Cc1[nH]c(C)c(S(=O)(=O)N2CCN(c3cccc(C(F)(F)F)c3)CC2)c1C(=O)N1CCCC1` is 2.4%; for `Cc1nc(SCC(=O)NCc2ccco2)c2c(=O)n(C)c(=O)n(CC(C)C)c2n1` it is 1.51%; for `O=c1c2c(n3cnnc3n1C1CCCCC1)-c1ccccc1CC21CCCCC1` it is 3.08%.
The result for `O=C(CCn1nnc2ccccc2c1=O)N[C@@H](Cc1ccccc1)C(=O)O` reads 2%.
For `COc1ccc(OC)c(CN2CCN(C(=O)c3ccco3)CC2)c1`, the CPE inhibition is 0.83%.
The result for `CNC(=O)CN1C(=O)NC(Cc2c[nH]c3ccccc23)C1=O` (configuration not stated) reads 2.1%.
The figure for `CC(C)(C)OC(=O)CN1C(=O)NC(Cc2c[nH]c3ccccc23)C1=O` (configuration not stated) is -0.27%; for `CC1CN(C(=O)/C=C/c2ccc(SC(F)F)cc2)CC(C)O1` (configuration not stated) it is 1.82%; for `Cc1occc1-c1nnc(SCC(N)=O)n1Cc1ccccc1` it is 1%.
The figure for `COC(=O)c1cccnc1NC(=S)NC1CCCCC1` is 0.64%.
As to `CC(C)OC(=O)c1ccc(Cn2nnc3ccccc3c2=O)cc1`, the CPE inhibition is 12.4%.
Take `Cc1ccc(O)c(NC(=S)NC(=O)CC(C)C)c1`: the CPE inhibition was 0.23%.
The result for `Cc1ccc(O)c(NC(=S)NC(=O)c2ccc(-c3ccc(Cl)cc3)o2)c1` reads -0.16%.
The figure for `CC(C)(C)c1ccc(C2C(C(=O)c3ccco3)=C(O)C(=O)N2CC2CCCO2)cc1` (configuration not stated) is 8.05%.
The figure for `Cc1cccc2nc(Cn3c(=O)n(CCC(=O)NCc4ccco4)c(=O)c4sccc43)cc(=O)n12` is 10.2%; for `Cc1ccccc1Cn1c(=O)n(CCCC(=O)NCc2ccco2)c(=O)c2sccc21` it is 3.02%.
For `O=C(CCCn1c(=O)c2sccc2n(CC(=O)NCc2ccco2)c1=O)NCc1ccco1`, the CPE inhibition is -0.82%.
Regarding `O=C(CCn1c(=O)c2ccccc2n(Cc2cc(=O)n3ccccc3n2)c1=O)NCc1ccco1`, the CPE inhibition is 64%.
In the case of `O=C(C1=C[C@@H](c2coc3ccccc3c2=O)C[C@@H](OCc2ccc(CO)cc2)O1)N1CCN(Cc2ccc3c(c2)OCO3)CC1`, the CPE inhibition was 4.77%.
Take `COC(=O)c1cc(S(=O)(=O)NCCc2cccc(C)c2)cn1C`: the CPE inhibition was 0.96%.
The result for `COc1ccccc1CNC(=O)Cc1csc(NC(=O)Nc2ccccc2OC)n1` reads 7.68%.
On to `CC(C)(C)c1csc(NC(=O)Nc2ccccc2)n1`, for which the CPE inhibition was 17.7%.
The result for `O=C(CCCCCNC(=O)N1CCn2c1nc1ccccc12)N[C@@H](Cc1ccccc1)C(=O)O` reads 0.73%; that for `Cc1ccc2c(Cl)cc(Cl)c(OCC(=O)Nc3ccc(C)c(S(=O)(=O)N(C)C)c3)c2n1`, 1.79%.
The figure for `Cc1cccn2c(=O)c(/C=C(\C#N)C(=O)NCc3ccco3)c(N3CCC(C(N)=O)CC3)nc12` is 2.25%; for `CNC(=O)/C(C#N)=C/c1c(N2CCN(c3ccccc3)CC2)nc2c(C)cccn2c1=O` it is 14.9%; for `Cc1cccn2c(=O)c(/C=C(\C#N)C(=O)NCc3ccco3)c(N3CCOCC3)nc12` it is 1.08%.
In the case of `CCN1CCN(c2nc3c(C)cccn3c(=O)c2/C=C(\C#N)C(=O)NC)CC1`, the CPE inhibition is 2.17%.
Consider `COC(=O)[C@H](CCSC)NC(=O)NCCc1ccccc1F`, for which the CPE inhibition was 0.16%.
The figure for `CC1CCN(Cc2c(C(=O)N/N=C/c3ccc(OC(C)C)cc3)nnn2-c2nonc2N)CC1` is 3%.
With `COc1ccc(C2C3=C(CC(C)(C)CC3=O)N(C)C3=C2C(=O)CC(C)(C)C3)cc1OC`, the CPE inhibition was 4.11%.
The figure for `COC(=O)C1=C(N)Oc2cc(C)n(CCCn3ccnc3)c(=O)c2C1c1cccc(Cl)c1` (configuration not stated) is 1.81%; for `CCOc1ccc(-c2cc(C(=O)O)c3ccccc3n2)cc1` it is 8.94%; for `CCOc1ccc(-c2cc(C(=O)N/N=C(\C)c3cccnc3)c3ccccc3n2)c(OCC)c1` it is 0.9%.
The result for `O=C(N/N=C/c1ccc2c(c1)OCO2)c1cc(-c2ccccc2Cl)nc2ccccc12` reads 4.7%; that for `COc1ccc(-c2cc(C(=O)N3CCN(c4ncccn4)CC3)c3ccccc3n2)c(OC)c1`, 0.07%; that for `COc1ccc(-c2cc(C(=O)N3CCCCC3)c3ccccc3n2)cc1`, 0.19%.
The figure for `O=C(N/N=C/c1ccc2c(c1)OCO2)c1cc(-c2ccccc2)nc2ccccc12` is 1.93%; for `COc1ccc(CN(C)CC(=O)Nc2ccccc2C(F)(F)F)c(OC)c1` it is 0.3%; for `CCOC(=O)C1CCCN(C(=O)c2cccc(S(=O)(=O)N(C)c3ccc(C)cc3)c2)C1` (configuration not stated) it is 0.68%.
`Cc1cccc(/C=N/NC(=O)c2cccc(NC(=O)c3ccccc3)c2)n1`: the CPE inhibition is 1.75%.
In the case of `CC1(C)CC(=O)C=C(NNC(=O)c2ccc(N)cc2)C1`, the CPE inhibition is 1.88%.
In the case of `O=C(CN(C(=O)c1csnn1)c1cccc2c1CCCC2)NCc1ccc(F)cc1`, the CPE inhibition was 1.67%.
As to `CCOC(=O)c1c(CN2CCOCC2)oc2ccc(OC(C)=O)cc12`, the CPE inhibition is 2.6%.
The result for `COc1ccc(OCc2cc(C(=O)N3CCCC(CO)C3)no2)c2ccccc12` (configuration not stated) reads 3.56%; that for `CC1CC(C)(C)NC(=S)N1CC(=O)N1CCN(Cc2ccccc2)CC1` (configuration not stated), -0.71%.
As for `Clc1ccc(OCc2nnc(-c3ccccc3Br)o2)cc1`, the CPE inhibition is 11.5%.
The result for `COc1ccc(-c2nc(CN3CCC(C(=O)N4CCc5ccccc54)CC3)c(C)o2)cc1OC` reads 0.12%.
With `O=C(O)CCC(=O)N1N=C(c2cccs2)CC1c1cn(-c2ccccc2)nc1-c1ccccc1` (configuration not stated), the CPE inhibition was 1.96%.
The result for `COc1ccc(-c2nn(-c3ccccc3)cc2C2CC(c3cccs3)=NN2C(=O)CCCC(=O)O)cc1` (configuration not stated) reads 6.41%; that for `CCCCCCSc1cccc(-c2nc3ccc(Cl)cn3c2NCc2ccccc2)c1`, -1.21%.
The result for `O=C(CCSc1nnc2scc(-c3ccccc3)n12)Nc1nc(-c2ccccc2)ns1` reads 9.19%; that for `CCN(c1ccccc1)S(=O)(=O)c1cccc(C(=O)NCC(c2cccs2)N(C)C)c1` (configuration not stated), -0.95%.
